About 79,000 compounds went through this panel and 15% of them were active in at least one assay; those are over-represented in the sample as a whole. Active and inactive are the calls of the source. Rule as the data show it: active = growth inhibition above about 70%; inactive = the rest.
Assays:
[1] = NCI Yeast Anticancer Drug Screen. Data for the rad50 strain (AID 155);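 also: 0% = growth of vehicle-only cultures of the same strain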; conditions: S. cerevisiae rad50 strain growth inhibition; at 50.0 µM; active compounds read high
In short: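 Relative growth inhibition (compound vs vehicle) was measured in yeast with a defined repair-gene alteration.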

[2] = NCI Yeast Anticancer Drug Screen. Data for the mec2-1 strain (AID 157); conditions: S. cerevisiae mec2-1 strain, at 50.0 µM, active compounds read high
In short: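 Growth inhibition is read against vehicle-treated controls after compound exposure of the mec2-1 yeast strain, which is defective in DNA damage repair or cell cycle control.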

[3] = NCI Yeast Anticancer Drug Screen. Data for the sgs1 mgt1 strain (AID 161);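 also: 0% = growth of cultures given vehicle only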; conditions: S. cerevisiae sgs1 mgt1 strain, at 50.0 µM, active compounds read high
In short: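 Growth of a repair-deficient yeast mutant was monitored after compound treatment and expressed as inhibition relative to vehicle-treated cultures.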

[4] = NCI Yeast Anticancer Drug Screen. Data for the cln2 rad14 strain (AID 165);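 also: 0% = growth equal to vehicle treated cultures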; conditions: S. cerevisiae cln2 rad14 strain, at 50.0 µM, active compounds read high
In short: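 Growth inhibition, relative to vehicle-treated controls, is the read-out. The test organism is a yeast strain with defined genetic alterations, cln2 rad14.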

[5] = NCI Yeast Anticancer Drug Screen. Data for the bub3 strain (AID 167); conditions: S. cerevisiae bub3 mutant strain, at 50.0 µM, active compounds read high
In short: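 Screening used yeast with an engineered genetic alteration affecting cell cycle control. Compound-exposed cultures were compared with vehicle cultures, and reduced growth was taken as inhibition.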

[6] = NCI Yeast Anticancer Drug Screen. Data for the mlh1 rad18 strain (AID 175); conditions: S. cerevisiae mlh1 rad18 strain growth inhibition; at 50.0 µM; active compounds read high
In short: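 Cells of a genetically altered yeast strain, deficient in DNA damage repair, were treated with compound. Their growth was then compared with that of vehicle-treated cultures to give inhibition.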

| SMILES | growth inhibition [1] | growth inhibition [2] | growth inhibition [3] | growth inhibition [4] | growth inhibition [5] | growth inhibition [6] |
| --- | --- | --- | --- | --- | --- | --- |
| COc1ccc(N2C(=O)c3c(C)ccc(C)c3C2=O)cc1 | -23.8% (inactive) | 6.4% (inactive) | 19.9% (inactive) | -0.5% (inactive) | -3.5% (inactive) | 5.15% (inactive) |
| N#CC1=C(N)N(c2ccccc2)C(c2ccco2)C1(C#N)C#N (centres undefined) | 4.85% (inactive) | 13.3% (inactive) | 9.85% (inactive) | 3.35% (inactive) | -13.7% (inactive) | 6.25% (inactive) |
| Nc1cccc(NC(=O)c2cccc(N)c2)c1 | 9.8% (inactive) | -4.75% (inactive) | 2.2% (inactive) | 10.4% (inactive) | 11.4% (inactive) | 18.1% (inactive) |
| CC(C)N(CSc1ccc([N+](=O)[O-])cc1)CSc1ccc([N+](=O)[O-])cc1 | 12.3% (inactive) | 5.75% (inactive) | 4.1% (inactive) | -4.1% (inactive) | -4.7% (inactive) | -1% (inactive) |
| [N-]=[N+]=NCC1OCC(O)C(OCc2ccccc2)C1OCc1ccccc1 (centres undefined) | -8.6% (inactive) | -10.4% (inactive) | -3.75% (inactive) | -11.8% (inactive) | -10.4% (inactive) | 3.3% (inactive) |
| Cc1ccc(Cl)cc1NC(=O)C(Br)C(Br)c1ccccc1 (centres undefined) | 20.6% (inactive) | -7.7% (inactive) | 11.9% (inactive) | 0.85% (inactive) | -0.1% (inactive) | 6.2% (inactive) |
| CCOC(=O)/C=C1\CCC(C)n2c1nccc2=O (centres undefined) | -14.1% (inactive) | 4.8% (inactive) | -6% (inactive) | -7.5% (inactive) | 14.5% (inactive) | 14.3% (inactive) |
| O=S(=O)(O)CCCC1S(=O)(=O)OCCOS1(=O)=O | -55.1% (inactive) | -21.8% (inactive) | -8.4% (inactive) | -16.4% (inactive) | -1.3% (inactive) | -25.8% (inactive) |
| CC(C)(C)C(C)(C)CC(N)=O | 7.25% (inactive) | -15.7% (inactive) | -4.3% (inactive) | -3.6% (inactive) | 10.9% (inactive) | -9.1% (inactive) |
| C=CCN(C)C(=O)CCCCCCCC1C(CCCCCCCC)C2(Cl)C(Cl)=C(Cl)C1(Cl)C2(Cl)Cl (centres undefined) | 30.7% (inactive) | 4.35% (inactive) | 8.6% (inactive) | -20.5% (inactive) | -1.5% (inactive) | -8.35% (inactive) |
| COc1ccc(CCO)cc1 | 0.55% (inactive) | -36% (inactive) | -15.9% (inactive) | -10.2% (inactive) | -31.1% (inactive) | -33.2% (inactive) |
| [Cl][Sm]([Cl])[Cl] | 17.9% (inactive) | -9.7% (inactive) | 8.65% (inactive) | 8.6% (inactive) | 27.6% (inactive) | 9.6% (inactive) |
| CCOC(=O)CN1C(=O)CSC1=S | 42% (inactive) | -3.85% (inactive) | 24.3% (inactive) | 22.4% (inactive) | 61.4% (inactive) | 31.1% (inactive) |
| COc1ccccc1N/N=c1\c2nc3ccccc3nc1n(-c1ccccc1C)c(=S)n2-c1ccccn1 | 3.4% (inactive) | 5.1% (inactive) | 16.3% (inactive) | -0.75% (inactive) | 0.9% (inactive) | 8.85% (inactive) |
| CC(=O)NC(c1ccccc1)(c1ccccc1)c1ccccc1 | 12.1% (inactive) | 8.15% (inactive) | 14.8% (inactive) | 5.2% (inactive) | 31.1% (inactive) | 19.5% (inactive) |
| CC(C)C/C(CC(=O)CCC(=O)Nc1ccccc1[N+](=O)[O-])=N\NC(=O)c1cc2ccccc2cc1O | 17.8% (inactive) | 24.1% (inactive) | -11.8% (inactive) | 26.2% (inactive) | 9.8% (inactive) | 29.9% (inactive) |
| COc1cc(CCNC(=O)CC(C)C)ccc1OCc1ccccc1 | -14.9% (inactive) | -27% (inactive) | 1.35% (inactive) | -30.5% (inactive) | -11.9% (inactive) | -15.9% (inactive) |
| CC(=O)[C@H]1C[C@@H](CC(=O)O)C1(C)C | -0.55% (inactive) | -11.8% (inactive) | -10.6% (inactive) | -6% (inactive) | -3.25% (inactive) | -3.15% (inactive) |
| C=CCNC(=O)CCCCCCCC1C(CCCCCCCC)C2(Cl)C(Cl)=C(Cl)C1(Cl)C2(Cl)Cl (centres undefined) | 23.6% (inactive) | -4.6% (inactive) | 18.2% (inactive) | -12.2% (inactive) | 1.75% (inactive) | 17.8% (inactive) |
| CN(C)c1cc(N(C)C)c2cc(C#N)ccc2n1 | 15.4% (inactive) | 3.05% (inactive) | 17.2% (inactive) | -5.45% (inactive) | 0.9% (inactive) | 5.75% (inactive) |

| SMILES | growth inhibition [1] | growth inhibition [2] | growth inhibition [3] | growth inhibition [4] | growth inhibition [5] | growth inhibition [6] |
| --- | --- | --- | --- | --- | --- | --- |
| COc1ccc2c3c(n(Cc4ccccc4)c(=O)c2c1)-c1cc(OC)c(OC)cc1C3C (centres undefined) | 36.1% (inactive) | -21.7% (inactive) | -1.25% (inactive) | -26.6% (inactive) | -20.4% (inactive) | 23.1% (inactive) |
| COc1ccc(Cc2cc(OC)c(OC)c(OC)c2)cc1 | 13.2% (inactive) | -0.3% (inactive) | 7.7% (inactive) | 0% (inactive) | 31.8% (inactive) | -27.6% (inactive) |
| O=C(Nc1cccc(Cl)c1)ON1C(=O)C2C(C1=O)C1(Cl)C(Cl)C(Cl)C2(Cl)C1(Cl)Cl (centres undefined) | 0.4% (inactive) | 19.4% (inactive) | -15.8% (inactive) | -1.35% (inactive) | -24% (inactive) | -16.1% (inactive) |
| Cc1ccc(NCC(O)CN2CCCC2)cc1 (centres undefined) | 12.3% (inactive) | 5.35% (inactive) | 12.5% (inactive) | -26.4% (inactive) | -14.9% (inactive) | 12.1% (inactive) |
| Cc1c(O)nc(N)[nH]c1=O | 2.65% (inactive) | -24% (inactive) | -22.6% (inactive) | 1.7% (inactive) | -13.3% (inactive) | -7.2% (inactive) |
| CCSc1cc(=O)n(C)c(=O)n1C | 13.6% (inactive) | 7.15% (inactive) | 21.3% (inactive) | 4.55% (inactive) | 5.25% (inactive) | -10.5% (inactive) |
| Nc1c(Cl)ncnc1Cl | -13.8% (inactive) | 8.3% (inactive) | -16.4% (inactive) | -0.65% (inactive) | 19.7% (inactive) | -39.7% (inactive) |
| COc1ccc(NC(=O)C(=O)NNC(=O)c2sc(NNC(C)=O)nc2C)c([N+](=O)[O-])c1 | 27.3% (inactive) | -10.7% (inactive) | 39.2% (inactive) | 8.4% (inactive) | 20.6% (inactive) | 5.3% (inactive) |
| CN1CC(C(N)=O)=CC(C(N)=O)C1 (centres undefined) | -5.25% (inactive) | -9.2% (inactive) | -8.15% (inactive) | -0.6% (inactive) | 9.25% (inactive) | 7.5% (inactive) |
| CCOC(=O)n1oc2ccc(Br)cc2c1=O | 53.3% (inactive) | 58% (inactive) | 76.2% (active) | 45% (inactive) | 61.6% (inactive) | 64.5% (inactive) |
| N#C/C(=C\c1c(Cl)cccc1Cl)c1ccc([N+](=O)[O-])cc1 | 7.65% (inactive) | -0.2% (inactive) | 16% (inactive) | -4.45% (inactive) | 48.8% (inactive) | 5.1% (inactive) |
| CCCC(=O)Nc1ccccc1OC | 12.8% (inactive) | 12.7% (inactive) | 9.2% (inactive) | 11.9% (inactive) | 24.4% (inactive) | -0.75% (inactive) |
| CCCCCCC#CC(=O)OC | -3.05% (inactive) | -21.6% (inactive) | 1.5% (inactive) | 15.4% (inactive) | -11.6% (inactive) | 24.4% (inactive) |
| CCN(CC)CC(Oc1ccccc1)C(=O)c1ccccc1 (centres undefined) | -10.2% (inactive) | -15.7% (inactive) | 4.75% (inactive) | -30.1% (inactive) | -11.4% (inactive) | -7.4% (inactive) |
| O=C(c1ccc(Cl)cc1)c1cc([N+](=O)[O-])cc([N+](=O)[O-])c1 | -0.35% (inactive) | 3% (inactive) | -2.45% (inactive) | -49.6% (inactive) | 22.8% (inactive) | -8.75% (inactive) |
| Cc1cc(C)cc(Sc2c([N+](=O)[O-])ncn2C)c1 | 7.65% (inactive) | 19.3% (inactive) | -16.7% (inactive) | 21.1% (inactive) | 29.2% (inactive) | 39.7% (inactive) |
| CCCNc1nc(C)nc2[nH]c(Cc3ccccc3)c(C)c12 | 12.4% (inactive) | 11.9% (inactive) | 21.9% (inactive) | 0.8% (inactive) | 14.8% (inactive) | 27.1% (inactive) |
| O=C(Nc1ccc(Cl)cc1)OCc1ccco1 | 2.2% (inactive) | 24.1% (inactive) | 24.4% (inactive) | -12.4% (inactive) | 17.8% (inactive) | 16.8% (inactive) |
| CCOC(=O)Cn1c(=O)n(C)c(=O)c2[nH]cnc21 | 28.7% (inactive) | -27.1% (inactive) | 17.4% (inactive) | 15.1% (inactive) | 22.5% (inactive) | 28.5% (inactive) |

Source: PubChem BioAssay (NCI)
